Target: T1, GST-Nv-NF-kB (Ser allele) (Nematostella vectensis, UniProt A7UNT2 2-411)
T1 sequence: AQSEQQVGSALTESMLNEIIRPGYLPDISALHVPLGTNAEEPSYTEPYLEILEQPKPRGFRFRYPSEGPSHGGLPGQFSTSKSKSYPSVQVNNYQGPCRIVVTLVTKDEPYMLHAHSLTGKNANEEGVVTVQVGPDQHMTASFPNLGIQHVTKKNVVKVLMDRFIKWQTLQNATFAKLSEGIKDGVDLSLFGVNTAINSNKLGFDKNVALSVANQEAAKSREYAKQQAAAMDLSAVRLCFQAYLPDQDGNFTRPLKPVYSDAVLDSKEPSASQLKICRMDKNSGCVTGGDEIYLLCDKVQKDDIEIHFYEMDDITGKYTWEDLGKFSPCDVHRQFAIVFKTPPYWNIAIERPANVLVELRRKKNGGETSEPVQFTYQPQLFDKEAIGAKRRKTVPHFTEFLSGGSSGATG
Assay: protein-binding microarray (PBM); PBM: ~300 nM protein, 6 mM HEPES pH 7.8, 80 mM KCl, 0.5 mM EDTA, 0.5 mM EGTA, 6% glycerol, 35 ng/ul poly-dIdC, 1% milk, 1 h, room temperature; Ap Aiptasia and Nv Nematostella (sea anemones) / Co Capsaspora / Aq Amphimedon (sponge) / Dm Drosophila / Hu human; RHD is the Rel homology domain; high values mean tight binding
Conditions: dsDNA, one strand shown

Sequence	binding signal [z-score]
CCGATTAACATCAAATAAGCCCCTGATGTTAATCGGGTCTTGATTCGCTTGACGCTGCTG	4
CCGATTAACATCAAGGGAATTCCTGATGTTAATCGGGTCTTGATTCGCTTGACGCTGCTG	6.53
CCGATTAACATCAAAATACCCCTTGATGTTAATCGGGTCTTGATTCGCTTGACGCTGCTG	6.34
CCGATTAACATCAGGTATTTCCATGATGTTAATCGGGTCTTGATTCGCTTGACGCTGCTG	1.6
CCGATTAACATCACCAAACCCCCTGATGTTAATCGGGTCTTGATTCGCTTGACGCTGCTG	6.38
CCGATTAACATCAGGGGGGAGAATGATGTTAATCGGGTCTTGATTCGCTTGACGCTGCTG	6.04
CCGATTAACATCAGAAAAATCCCTGATGTTAATCGGGTCTTGATTCGCTTGACGCTGCTG	5.14
CCGATTAACATCATCAGGGGGGATGATGTTAATCGGGTCTTGATTCGCTTGACGCTGCTG	3.78
CCGATTAACATCAACTCCCCCCCTGATGTTAATCGGGTCTTGATTCGCTTGACGCTGCTG	4.48
CCGATTAACATCAGGGGCTTACCTGATGTTAATCGGGTCTTGATTCGCTTGACGCTGCTG	3.61
CCGATTAACATCAAGGGGGGAACTGATGTTAATCGGGTCTTGATTCGCTTGACGCTGCTG	6.05
CCGATTAACATCAGGGGGTGGAATGATGTTAATCGGGTCTTGATTCGCTTGACGCTGCTG	4.75
CCGATTAACATCAAACGTTCCCCTGATGTTAATCGGGTCTTGATTCGCTTGACGCTGCTG	6.33
CCGATTAACATCACAGAAACCCCTGATGTTAATCGGGTCTTGATTCGCTTGACGCTGCTG	4.97
CCGATTAACATCAGAACATCCCCTGATGTTAATCGGGTCTTGATTCGCTTGACGCTGCTG	6.48
CCGATTAACATCATACCCCCCCATGATGTTAATCGGGTCTTGATTCGCTTGACGCTGCTG	3.11
CCGATTAACATCAAAATGCCCCCTGATGTTAATCGGGTCTTGATTCGCTTGACGCTGCTG	4.81
CCGATTAACATCAAAAAAACCCTTGATGTTAATCGGGTCTTGATTCGCTTGACGCTGCTG	5.27
CCGATTAACATCACGCGTCTACCTGATGTTAATCGGGTCTTGATTCGCTTGACGCTGCTG	1.34
CCGATTAACATCAGGGGGAGTCATGATGTTAATCGGGTCTTGATTCGCTTGACGCTGCTG	5.02
CCGATTAACATCAAGGAGTCCCCTGATGTTAATCGGGTCTTGATTCGCTTGACGCTGCTG	5.36
CCGATTAACATCAAGGGGGGGGGTGATGTTAATCGGGTCTTGATTCGCTTGACGCTGCTG	4.84
CCGATTAACATCAAAATAGCCCCTGATGTTAATCGGGTCTTGATTCGCTTGACGCTGCTG	5.05
CCGATTAACATCAATACCCCCCCTGATGTTAATCGGGTCTTGATTCGCTTGACGCTGCTG	4.49
CCGATTAACATCACGAAAACCCCTGATGTTAATCGGGTCTTGATTCGCTTGACGCTGCTG	5.71

— PMC5700166
